The source of these data is article PMC4336329 (PLoS ONE, 2015).

The whole screen tested about 310,000 compounds, of which about 2,200 (0.71%) showed an effect of 50% or more. The effect is printed as a negative number. Many of the other results were omitted from the sample, so strong results are more common in it than they were.

Chain of human ether-à-go-go-related gene (hERG) potassium channel (Q12809 whole entry, looked up): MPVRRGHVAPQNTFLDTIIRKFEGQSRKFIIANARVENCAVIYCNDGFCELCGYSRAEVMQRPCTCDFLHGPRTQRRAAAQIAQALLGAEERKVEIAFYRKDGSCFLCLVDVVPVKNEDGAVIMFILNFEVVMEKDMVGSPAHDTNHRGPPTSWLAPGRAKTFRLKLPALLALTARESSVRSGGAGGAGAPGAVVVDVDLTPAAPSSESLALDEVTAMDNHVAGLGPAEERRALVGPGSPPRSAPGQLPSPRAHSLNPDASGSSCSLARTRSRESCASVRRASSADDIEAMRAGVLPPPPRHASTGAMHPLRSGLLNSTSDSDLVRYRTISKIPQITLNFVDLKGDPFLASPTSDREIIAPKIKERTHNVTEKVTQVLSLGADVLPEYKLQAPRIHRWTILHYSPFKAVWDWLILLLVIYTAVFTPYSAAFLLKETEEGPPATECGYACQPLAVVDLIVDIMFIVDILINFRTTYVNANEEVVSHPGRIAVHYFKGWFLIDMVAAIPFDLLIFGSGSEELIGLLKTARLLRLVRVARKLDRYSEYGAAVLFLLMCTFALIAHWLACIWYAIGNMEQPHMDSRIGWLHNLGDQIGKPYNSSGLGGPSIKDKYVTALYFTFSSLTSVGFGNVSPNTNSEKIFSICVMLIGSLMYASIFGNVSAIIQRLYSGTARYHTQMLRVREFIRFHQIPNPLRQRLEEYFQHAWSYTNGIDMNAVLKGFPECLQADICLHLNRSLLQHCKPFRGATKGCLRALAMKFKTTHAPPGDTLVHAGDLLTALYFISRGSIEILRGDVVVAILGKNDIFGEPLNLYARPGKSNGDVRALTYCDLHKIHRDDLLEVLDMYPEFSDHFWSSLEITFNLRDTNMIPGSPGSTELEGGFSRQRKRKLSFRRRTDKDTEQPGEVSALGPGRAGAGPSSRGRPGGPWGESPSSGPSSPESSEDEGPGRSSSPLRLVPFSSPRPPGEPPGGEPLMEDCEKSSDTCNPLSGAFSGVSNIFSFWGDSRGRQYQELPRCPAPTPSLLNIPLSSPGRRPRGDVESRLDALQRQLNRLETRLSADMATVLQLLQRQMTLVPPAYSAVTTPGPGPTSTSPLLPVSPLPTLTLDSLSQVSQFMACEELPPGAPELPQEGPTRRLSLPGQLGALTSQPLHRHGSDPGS

This experiment has as its target human ether-à-go-go-related gene (hERG) potassium channel (human, UniProt Q12809). The experiment is described as follows: primary screen, population patch clamp on CHO cells stably expressing hERG; higher = less effect of the substance.
For `Cc1c(C(=O)N2CCOCC2)[nH]c2ccc(OCc3ccccc3)cc12`, the “hERG current change (%, negative = inhibition) at 1uM” value is given as -1.19%.
As for `Oc1c(Br)cc(/C=N/n2c(-c3ccccc3)n[nH]c2=S)c(Br)c1O`, the figure is 17.1%; as for `O=S(=O)(c1ccc(Cl)cc1)N1CCN(C2CCCCCC2)CC1`, 1.61%.
`Cc1ccc(C(=O)Oc2cc(C)n(C)c(=O)c2)cc1`: the “hERG current change (%, negative = inhibition) at 1uM” value is on record as 5.86%.
Turning to `O=C(CSc1nncn1-c1ccccc1)Nc1cc(Cl)cc(Cl)c1`, the “hERG current change (%, negative = inhibition) at 1uM” value came out at 5.88%.
`COC(=O)c1ccccc1NC(=O)CN1CCCCCC1`: the “hERG current change (%, negative = inhibition) at 1uM” value is 16.5%.
Turning to `CCc1cc2c(N3CCCCC3)ncnc2s1.Cl`, the “hERG current change (%, negative = inhibition) at 1uM” value is listed as 5.54%.
For the molecule `Cc1cc(N2C(=O)C(O)=C(C(=O)c3cc4ccccc4o3)C2c2ccc(Cl)cc2)no1` (centres unmarked), the “hERG current change (%, negative = inhibition) at 1uM” value is 1.55%.
`CN1CCN(C(=O)/C(=C\c2cccs2)NC(=O)c2cccs2)CC1`: the “hERG current change (%, negative = inhibition) at 1uM” value is given as -77.3%.
The value for `COc1ccc(N2CCN(C(=O)c3nc4nc(C)cc(C)n4n3)CC2)cc1` was 7.39%; that for `CCc1ccc(-c2nc(CN3CCC(C(=O)NCc4ccc(F)cc4)CC3)c(C)o2)cc1` was -12.4%.
As for `O=C(NCCc1ccccc1)C1CC(=O)N(c2ccc3c(c2)OCCO3)C1` (centres unmarked), the figure is 7.34%; as for `CCCn1c2ccccc2c2cnn(CC(=O)N3CCN(C4CCCCC4)CC3)c(=O)c21`, -68.5%.
Consider `CCOC(=O)c1ccc2c(c1)n(CCCS(=O)(=O)[O-])c(/C=C/c1ccc(Cl)cc1)[n+]2CC`, for which the “hERG current change (%, negative = inhibition) at 1uM” value was -7.29%.
On to `O=C1CC2(CCN(C(=O)C3CC(=O)N(c4ccc(F)cc4)C3)CC2)Oc2ccccc21` (centres unmarked), for which the “hERG current change (%, negative = inhibition) at 1uM” value is given as -73.6%.
As for `O=C(c1nc2ccccn2c1CN1CCC(Cc2ccccc2)CC1)N1CCCC1`, the figure is -54.2%; as for `COC(=O)c1cc(Br)c(=O)n(-c2ccc(F)cc2)c1`, -70.1%; as for `Cc1ccc(S(=O)(=O)N(CC(=O)O)Cc2ccccc2F)cc1`, 6.83%.
Take `O=c1[nH]c2ccccc2n1C1CCN(CCCC(c2ccc(F)cc2)c2ccc(F)cc2)CC1`: the “hERG current change (%, negative = inhibition) at 1uM” value was -76.5%.
The value for `CCc1cccc(CC)c1NC(=O)CN1C2CCCC1CC(NC(=O)Nc1cccc(OC)c1)C2` (centres unmarked) was 9.12%.
For `O=C(NCCCCO)C(F)(F)C(F)(F)C(F)(F)C(=O)NCCCCO`, the “hERG current change (%, negative = inhibition) at 1uM” value is given as 14.4%.
As for `Cc1ccc(C(=O)Nc2cccc(-c3ccc(N4CCOCC4)nn3)c2)cc1`, the figure is 4.57%; as for `Cc1sc2ncnc(NCC(C)(C)N3CCOCC3)c2c1C`, -63.6%.
As to `CN(C)S(=O)(=O)N1CCN(c2ccccc2)CC1`, the “hERG current change (%, negative = inhibition) at 1uM” value is reported as -0.132%.
As for `N#Cc1ccccc1OCC(=O)OCC(=O)c1c[nH]c2ccccc12`, the figure is 7.92%.
As to `CCOc1ccc(-c2nc(-c3ccccc3C)no2)cc1`, the “hERG current change (%, negative = inhibition) at 1uM” value is 10.9%.
Take `CCCNC(=O)C1CCN(c2cc(-c3ccccc3)nc3ncnn23)CC1`: the “hERG current change (%, negative = inhibition) at 1uM” value was -65.6%.
The value for `O=c1[nH]c(=O)n(CCc2ccc(F)cc2)c(O)c1/C=N/N1CCCCC1` was 11.7%; that for `O=C(CN1CCCC1)Nc1ccc(Cl)cc1C(=O)c1ccccc1.O=C(O)C(=O)O` was 0.588%; that for `OC(COc1ccc(OCC(O)CN2CCCCC2)cc1)CN1CCCCC1` (centres unmarked) was 18.1%.
The value for `COC(=O)c1[nH]c2ccc(Br)cc2c1NC(=O)CN1CCN(C2CCCCC2)CC1` was -85.1%; that for `COc1ccccc1OCCCC(=O)NC(C)c1ccccc1` (centres unmarked) was 8%.
On to `COCCNC(=O)C1CC(c2ccccc2C(F)(F)F)=NO1` (centres unmarked), for which the “hERG current change (%, negative = inhibition) at 1uM” value is on record as 14.7%.
In the case of `CCN(CC)CCCNC(=O)COc1ccc2oc3c(c2c1)CCCC3.Cl`, the “hERG current change (%, negative = inhibition) at 1uM” value is reported as 6.07%.
Regarding `CCOc1cc(NC(=S)NCCCN2CCOCC2)c(OCC)cc1NC(=O)c1ccccc1`, the “hERG current change (%, negative = inhibition) at 1uM” value amounted to 16.1%.
In the case of `CNc1nnc(-c2ccc(C)cc2)c2ccccc12`, the “hERG current change (%, negative = inhibition) at 1uM” value was -5.45%.
Turning to `COc1ccc(Cc2noc(CN3CCN(C4CCc5ccccc5C4)CC3)n2)cc1OC` (centres unmarked), the “hERG current change (%, negative = inhibition) at 1uM” value was found to be -32%.
As for `O=C(c1ccc(=O)[nH]c1)N1CCN(S(=O)(=O)c2ccc3ccccc3c2)CC1`, the figure is 6.52%; as for `Cc1ccc(Nc2nc(Cl)nc(NC(C)(C)C)n2)cc1`, 11.9%; as for `COc1cccc(-c2nc(CS(=O)(=O)CC(=O)NCCCN3CCOCC3)c(C)o2)c1`, 10.9%.
As to `O=S1(=O)CCC(NC(=S)Nc2ccc3ccccc3c2)C1` (centres unmarked), the “hERG current change (%, negative = inhibition) at 1uM” value was found to be 11.6%.
In the case of `COc1ccc(/C=C2\SC(=S)N(CC(=O)NC3CCS(=O)(=O)C3)C2=O)cc1` (centres unmarked), the “hERG current change (%, negative = inhibition) at 1uM” value is 17.2%.
`Cc1ccc(NC(=O)C(c2ccc(Cl)cc2)N2CCOCC2)cc1` (centres unmarked): the “hERG current change (%, negative = inhibition) at 1uM” value is 16.1%.
`CCN1/C(=C/C=C/C=C/C=C/c2sc3ccccc3[n+]2CC)Sc2ccccc21.[I-]`: the “hERG current change (%, negative = inhibition) at 1uM” value came to 7.57%.
For the molecule `CC(C)CNS(=O)(=O)c1ccc(OCC(=O)Nc2ccc3c(c2)OCCO3)cc1`, the “hERG current change (%, negative = inhibition) at 1uM” value stood at 14.4%.
For the molecule `CCc1ccc(CN2CCC(n3nccc3NC(=O)c3ccccc3Cl)CC2)cc1`, the “hERG current change (%, negative = inhibition) at 1uM” value was -92.3%.
For `Cc1nc(-c2ccc([N+](=O)[O-])cc2)nc2[nH]ccc(=O)c12`, the “hERG current change (%, negative = inhibition) at 1uM” value stood at 14.5%.
